Among the test systems are SR leukemia; RPMI-8226 leukemia; OVCAR-8 ovarian; OVCAR-5 ovarian; OVCAR-4 ovarian; SK-OV-3 ovarian; IGROV1 ovarian; NCI/ADR-RES ovarian; T-47D breast; BT-549 breast; MDA-MB-435 melanoma; SW-620 colon; MCF7 breast; HCT-116 colon; HCC-2998 colon; KM12 colon; HS 578T breast.
Assay in all cases: NCI-60 one-dose screen, 48 h (100 = growth as untreated, 0 = no growth, -100 = all killed)
Common to all, as to settings: 10 µM unless noted

The panel holds about 83,000 compounds, 20% with a hit somewhere; the sample as a whole holds those more often.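 Each cell line was grown in a 96-well plate and treated with one concentration of compound for 48 hours. Values below 10 were considered active.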 Unmarked numbers belong to inactive results. The source made the active and inactive calls.

In the case of `CCCCNC(=O)NS(=O)(=O)c1ccc(N2N=C(c3cc(C)ccc3C)CC2c2cc(OC)c(OC)c(OC)c2)cc1` (stereo unspecified), the growth was 12.7% in the assay with SR leukemia; 28.3% in the assay on RPMI-8226 leukemia; 53.2% with OVCAR-8 ovarian; 95.9% in the assay with OVCAR-5 ovarian; 77.7% in the assay on OVCAR-4 ovarian; 68% in the assay with SK-OV-3 ovarian. For the same molecule, the growth was 41.4% with IGROV1 ovarian; 30.3% in the assay with NCI/ADR-RES ovarian; 38.4% with T-47D breast; 20.6% with BT-549 breast; -46.2% (active) in the assay on MDA-MB-435 melanoma; 66.6% with SW-620 colon. Besides, the growth with MCF7 breast was 24.4%; in the assay on HCT-116 colon, 32.3%; in the assay with HCC-2998 colon, -1.57% (active); with KM12 colon, 46.1%.
In the case of `COc1ccc(C/C(C)=C(\c2ccc(OCCN3CCCCCC3)cc2)c2ccc(OC(=O)C3CCCCC3)cc2)cc1`, the growth in the assay with SR leukemia is 3.43% (active); in the assay on RPMI-8226 leukemia, 40.1%; in the assay with OVCAR-8 ovarian, 68.9%; with OVCAR-5 ovarian, 81.9%; with OVCAR-4 ovarian it was 71.7%; with SK-OV-3 ovarian it was 77.8%. For the same molecule, the growth in the assay on IGROV1 ovarian is 52.3%; with HS 578T breast, 51.6%; with NCI/ADR-RES ovarian, 73.5%; in the assay on T-47D breast, 38.1%; with BT-549 breast it was 83.7%; in the assay with MDA-MB-435 melanoma it was 68.8%. Also, the growth in the assay with SW-620 colon is 64.8%; in the assay with MCF7 breast, 29.3%; in the assay on HCT-116 colon, 38.5%; in the assay with HCC-2998 colon, 56.9%; in the assay on KM12 colon, 63.1%.
Turning to `C=C1CC2(OC1=O)C(=O)N(CCCCCCCN1C(=O)C3(CC(=C)C(=O)O3)c3ccccc31)c1ccccc12` (stereo unspecified), the growth in the assay with SR leukemia was 3.28% (active); in the assay on RPMI-8226 leukemia it was -28.1% (active); with OVCAR-8 ovarian it was 9.09% (active); with OVCAR-5 ovarian, 45.1%; with OVCAR-4 ovarian, 10.2%; in the assay with SK-OV-3 ovarian it was 112%. For the same molecule, the growth with IGROV1 ovarian was 10.5%; with HS 578T breast, 62.3%; in the assay on NCI/ADR-RES ovarian, 32.6%; with T-47D breast it was 22.5%; in the assay on BT-549 breast, 35.2%; with MDA-MB-435 melanoma, 6.35% (active). Moreover, the growth in the assay on SW-620 colon is -49.8% (active); with MCF7 breast, -4.01% (active); in the assay on HCT-116 colon, -21.8% (active); in the assay with HCC-2998 colon, 82.5%; in the assay with KM12 colon, 73.6%.
On to `Cc1ccc(-c2nc(/C=N/Nc3cc(C)nc4ccc(Br)cc34)c(C)o2)cc1`, for which the growth in the assay with SR leukemia is 2.27% (active); in the assay on RPMI-8226 leukemia, -38.5% (active); with OVCAR-8 ovarian, -63.5% (active); with OVCAR-5 ovarian, -68.7% (active); in the assay with OVCAR-4 ovarian it was -94.3% (active); with SK-OV-3 ovarian it was 105%. For the same molecule, the growth with IGROV1 ovarian was -77.3% (active); in the assay with HS 578T breast, 102%; in the assay with NCI/ADR-RES ovarian, -69.9% (active); in the assay with T-47D breast, -8.4% (active); in the assay with BT-549 breast it was 86.3%; in the assay on MDA-MB-435 melanoma it was -95.1% (active). For the same molecule, the growth in the assay with SW-620 colon is -84.7% (active); in the assay on MCF7 breast, -78.6% (active); with HCT-116 colon it was -65.8% (active); with HCC-2998 colon it was -63.4% (active); in the assay with KM12 colon, -39.9% (active).
Turning to `COc1cnc2c(c1)C(=O)c1c-2n(CCCN2CCCC2)c(=O)c2cc([N+](=O)[O-])ccc12`, the growth with SR leukemia was -1.06% (active); in the assay on RPMI-8226 leukemia it was -34.1% (active); in the assay on OVCAR-8 ovarian it was -37.2% (active); with OVCAR-5 ovarian, -28.4% (active); in the assay with OVCAR-4 ovarian it was 10.4%; in the assay on SK-OV-3 ovarian it was -9.51% (active). For the same molecule, the growth with IGROV1 ovarian is -5.7% (active); in the assay on HS 578T breast it was 35.1%; in the assay on NCI/ADR-RES ovarian, -20.2% (active); in the assay on T-47D breast, 24.5%; with BT-549 breast it was 18.2%; in the assay with MDA-MB-435 melanoma, 2.83% (active). Moreover, the growth with SW-620 colon is -19.3% (active); with MCF7 breast, 3.81% (active); with HCT-116 colon it was -67.5% (active); with HCC-2998 colon, 16.2%; with KM12 colon it was -33.3% (active).
For `Nc1ccc2c(c1)C(=O)NC2=O`, the growth in the assay on SR leukemia was 40.7%; in the assay on RPMI-8226 leukemia, 84.1%; in the assay with OVCAR-8 ovarian, 106%; with OVCAR-5 ovarian, 92.8%; in the assay on OVCAR-4 ovarian it was 82.8%; in the assay with SK-OV-3 ovarian it was 100%. The growth with IGROV1 ovarian was 113%; with HS 578T breast, 93.5%; in the assay on NCI/ADR-RES ovarian, 95.2%; with T-47D breast it was 93.5%; in the assay with BT-549 breast it was 117%; in the assay with MDA-MB-435 melanoma, 92.2%. Also, the growth is 94.8% in the assay on SW-620 colon; 96.5% in the assay on MCF7 breast; 97.8% in the assay on HCT-116 colon; 95.2% in the assay with HCC-2998 colon; 98.8% with KM12 colon.
For `CCOC(=S)SCc1ccc(Cl)cc1`, the growth is 80.2% with SR leukemia; 108% in the assay on RPMI-8226 leukemia; 101% in the assay with OVCAR-8 ovarian; 95.6% with OVCAR-5 ovarian; 95.6% in the assay on OVCAR-4 ovarian; 150% with SK-OV-3 ovarian. Also, the growth in the assay with IGROV1 ovarian is 104%; in the assay with HS 578T breast, 107%; in the assay on NCI/ADR-RES ovarian it was 105%; in the assay with BT-549 breast, 96.3%; in the assay on MDA-MB-435 melanoma, 101%; with SW-620 colon, 101%. Moreover, the growth in the assay with MCF7 breast was 103%; with HCT-116 colon, 92.3%; in the assay on HCC-2998 colon, 131%; in the assay on KM12 colon, 108%.
With `CC[C@@H](C)OC(=O)c1nn(C(C)=O)c2ccccc12`, the growth in the assay on SR leukemia is 110%; in the assay with RPMI-8226 leukemia, 107%; in the assay with OVCAR-8 ovarian it was 92.7%; in the assay with OVCAR-5 ovarian, 101%; in the assay with OVCAR-4 ovarian it was 103%; with SK-OV-3 ovarian it was 114%. For the same molecule, the growth was 110% with IGROV1 ovarian; 106% in the assay with HS 578T breast; 94.2% in the assay on NCI/ADR-RES ovarian; 103% in the assay with T-47D breast; 105% with BT-549 breast; 103% in the assay on MDA-MB-435 melanoma. Besides, the growth with SW-620 colon was 107%; in the assay with MCF7 breast, 83.6%; in the assay with HCT-116 colon, 104%; in the assay on HCC-2998 colon it was 96.4%; in the assay on KM12 colon it was 103%.
Take `NC1=CC(=O)C(=O)c2ccccc21`: the growth in the assay on SR leukemia is 81.8%; with RPMI-8226 leukemia, 79.3%; with OVCAR-8 ovarian, 64.2%; in the assay on OVCAR-5 ovarian, 93.3%; with OVCAR-4 ovarian it was 69.3%; in the assay with SK-OV-3 ovarian it was 92.6%. Also, the growth in the assay on IGROV1 ovarian was 89.7%; with HS 578T breast, 99.5%; in the assay on NCI/ADR-RES ovarian it was 58.7%; with T-47D breast, 56.4%; with BT-549 breast it was 90.4%; with MDA-MB-435 melanoma, -72.4% (active). In addition, the growth in the assay with SW-620 colon was 98.9%; with MCF7 breast it was 86%; in the assay with HCT-116 colon, 63.4%; in the assay with HCC-2998 colon, 95%; in the assay on KM12 colon, 95.7%.

Source of the values: PubChem BioAssay (NCI).
